Shown are actives, neighbours in structure and some others; about 2.2% of the full set was active somewhere.
PfM18AAP inh – PfM18AAP enzyme inhibition; AID 1822; 1.2% of 290,000 active; recombinant PfM18AAP, H-Glu-NHMec fluorogenic cleavage; inhibition, % at 7.35 µM;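 active = inhibition above the campaign mean inhibition over all tested compounds plus 3 SD, cut at about 28% in these data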
PLC-gamma1 inh – blocks human PLC-gamma1 enzyme activity; P19174; AID 720700; inhibition, % at 12.2 µM; purified PLC-gamma1, fluorogenic substrate, fluorescence; 0.84% of 370,000 active
NPR1 activator – GC-A (human) enzyme activation; P16066; HEK293 GC-A cells, cGMP TR-FRET, EC30 ANP; 0% at EC30 ANP, 100% saturating ANP; activation, % at 10 µM; 0.14% of 370,000 active; AID 1671463; in the data active = activation above about 40%
Rce1 inh – yeast Ras-converting enzyme inhibition; 0.27% of 290,000 active; Q03530; calls only; yeast membranes, quenched prenylated peptide cleavage fluorescence;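 active = fall in fluorescence gain of 50% or more versus controls, with final raw signal at or below 3038400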
NPR2 activator – GC-B (human) receptor activation; activation, % at 10 µM; HEK293-GC-B cells, CNP EC30, cGMP TR-FRET; 0% at EC30 CNP, 100% saturating CNP; P20594; 0.11% of 370,000 active;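 active = activation at 10 µM reaching about 35% in either raw or pattern-adjusted values, limit read from the data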
PLC-beta3 inh – blocks human PLC-beta3 enzyme activity. Purified PLC-beta3, fluorogenic substrate, fluorescence. inhibition, % at 12.2 µM. 0.18% of 370,000 active; in the data active = inhibition above about 11%
PLCgamma1 ctr – counter-screen for PLC-beta3 inhibitors: inhibitors of human PLC-gamma1; shares compounds with PLC-gamma1 inh; purified PLC-gamma1, fluorogenic substrate, fluorescence; inhibition, % at 12.3 µM; 3.1% of 3,300 active; AID 743258
PLCb3 confirm – human PLC-beta3 inhibition, confirmation. shares compounds with PLC-gamma1 inh. purified PLC-beta3, fluorogenic substrate fluorescence. inhibition, % at 12.3 µM. 1% of 3,300 active; in the data active = inhibition above about 11%
Hits are given with their value; n = inactive; x = not tested or not shown. Rule as the data show it, unless noted: active = inhibition above about 9.5%; inactive = the rest.

SMILES | PfM18AAP inh | PLC-gamma1 inh | NPR1 activator | Rce1 inh | NPR2 activator | PLC-beta3 inh | PLCgamma1 ctr | PLCb3 confirm
Nc1ncnc2c1ncn2C1OC(COP(=O)(O)O)C(O)C1O (stereo not drawn) | n | 41 | n | n | n | n | 55 | n
Nc1ncnc2c1ncn2[C@@H]1O[C@H](COS(=O)(=O)O)[C@@H](O)[C@H]1O | x | n | n | x | n | n | x | x
CCCSc1nnc(NC(=O)CSc2sc3c(O)cc(=O)[nH]c3c2C#N)s1 | n | n | n | n | n | n | x | x
O=C(NC1CCC1)C1CCC(=O)N(Cc2cccc(F)c2)C1 (stereo not drawn) | n | 10 | n | n | n | n | n | n
CC(C)NC(=O)N[C@H]1C[C@@H]2O[C@H](CO)CC[C@@H]2O[C@@H]1CCc1ccc(-c2ccccc2F)cc1 | x | n | n | x | n | n | x | x
Cc1ccc2nc(NNC(=O)c3ccc4c(c3)OCCO4)sc2c1 | n | n | n | n | n | n | x | x
Cc1[nH]c2ccccc2c1/C=N/Nc1nncn1N | 61 | 9.9 | n | n | n | n | n | n
COC(=O)[C@]12CCCCC=C1N(Cc1ccc(OC)cc1)C(=O)[C@@H]2CC(=O)NCC1CCCCC1 | x | n | n | x | n | n | x | x
O=C(Cc1ccc(NC(=O)C2CCCN(C(=O)C3CCCCC3)C2)cc1)Nc1ccc(C(=O)N2CCOCC2)cc1 (stereo not drawn) | x | 10 | n | x | n | n | n | n
Cc1ccc(-c2c[n+](CC(=O)Nc3nc(-c4ccccc4)cs3)c3n2CCC3)cc1 | n | 12 | n | n | n | 11 | n | n
Cc1ccc(-c2nnn(CC(=O)Nc3ccccc3N3CCOCC3)n2)cc1 | n | 11 | n | n | n | n | n | n
O=C(NCCc1ccccc1)OCc1cn(-c2ccccc2Cl)nn1 | x | n | n | x | n | n | x | x
CCC[C@H]1[C@@H](NC(=O)Nc2ccc3c(c2)OCO3)CC[C@@]23CCCN2C(=O)CCC[C@@H]13 | x | n | n | x | n | n | x | x
COc1cc(CNc2ncnc3c2ncn3[C@H]2CN(Cc3cccc(C(F)(F)F)c3)C[C@@H](CO)O2)cc(OC)c1OC | x | 9.6 | n | x | n | n | n | n
Cc1cccc(CS(=O)(=O)Cc2ccc(C(=O)O)o2)c1 | n | 11 | n | n | n | n | n | n
Cc1cccc2cc(CN(Cc3ccco3)C(=O)Nc3cccc(C#N)c3)c(Cl)nc12 | n | 11 | n | n | n | n | n | n
Cc1cc(=O)n2[nH]c(C(=O)O)nc2n1 | n | n | n | n | n | n | x | x
COc1ccc(Cl)c(NC(=O)Nc2c(C)n(-c3ccccc3)c(=O)n2C)c1 | n | n | n | n | n | n | x | x
O=C(CCCCCN1C(=O)C2C3C=CC(C3)C2C1=O)N1CCN(c2ncccn2)CC1 (stereo not drawn) | x | n | n | x | n | n | x | x
COc1cc2[nH]c(=O)n(C3CCCCC3)c(=O)c2cc1OC | n | 13 | n | n | n | 14 | n | n
CC1CCC(NC(=O)C(NS(=O)(=O)c2cccc3nsnc23)C(C)C)CC1 (stereo not drawn) | n | 11 | n | n | n | n | n | n
O=C(CCCN1C(=O)/C(=C/c2ccco2)SC1=S)Nc1cccc(C(=O)O)c1 | n | 11 | n | n | n | n | n | n
O=S1(=O)N=C2CCCCCN2C(c2ccc(Cl)cc2)N1 (stereo not drawn) | n | 10 | n | n | n | n | n | n
O=S(=O)(c1cccs1)N1CCC(CO)(Cc2ccc(Cl)cc2)CC1 | n | 10 | n | n | n | n | n | n
COc1ccc(OC)c(S(=O)(=O)NCC2CCN(C(=O)C(=O)c3cccs3)CC2)c1 | x | n | n | x | n | n | x | x
SMILES | PfM18AAP inh | PLC-gamma1 inh | NPR1 activator | Rce1 inh | NPR2 activator | PLC-beta3 inh | PLCgamma1 ctr | PLCb3 confirm
Cc1c(NC(=O)CN2CCN(c3ccccc3)CC2)c(=O)n(-c2ccccc2)n1C | n | n | n | n | n | n | x | x
COc1ccc(Cl)cc1C(=O)Nc1ccc2c(c1)OCCO2 | n | n | n | n | n | n | x | x
Cc1nn(CCOc2ccccc2)c(=O)n1-c1cccc(F)c1 | n | n | n | n | n | n | x | x
S=C(Nc1ccccc1Cl)N1CCC(c2ccccc2)C1 (stereo not drawn) | n | 10 | n | n | n | n | n | n
Cc1ccc(NC(=O)OC2CC3CC2[C@H]2CCCCN2C3)cc1C (stereo partly drawn) | x | n | n | x | n | n | x | x
CCOC(=O)[C@]12CCCC3=C1N(CCC3)C(=O)[C@@H](CC(=O)NCCc1ccccc1OC)C2 | x | n | n | x | n | n | x | x
